Laboratory results published in PubChem BioAssay (EPA / NIEHS).
Results filed as inconclusive are left out. Calls of active or inactive are those of the source. Rule for the calls, unless noted: active = hit-call score of the fitted dose curve at least 0.9, where 1 is the maximum; inconclusive = response in the unintended direction; inactive = score below 0.9.

Columns and labels:
[1] = STM_H9_OrnithineISnorm_perc: Stemina devTOX quickPredict H9 human embryonic stem cell (hESC)-based Assay for Ornithine (ORN) Metabolite Biomarker, Normalized (AID 2283712; active = hit-call score of the fitted dose curve at least 0.9, where 1 is the maximum; inactive = score below 0.9;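 note: ornithine released into spent medium during last day measured by mass spectrometry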)
How it was run: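 H9 human embryonic stem cells kept pluripotent receive test chemical over 72 h, refreshed daily by media exchange. Media from the closing 24 h is deproteinized and analysed by UPLC-HRMS on an amide column; ornithine signal is scaled to labelled standard and vehicle.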

[2] = STM_H9_CystineISnorm_perc: Stemina devTOX quickPredict H9 human embryonic stem cell (hESC)-based Assay for Cystine (CYSS) Metabolite Biomarker, Normalized (AID 2283713; active = hit-call score of the fitted dose curve at least 0.9, where 1 is the maximum; inactive = score below 0.9)
How it was run: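 H9 hESC, pluripotent; compound 72h, re-dosed q24h with medium change. Last-24h medium → 40% acetonitrile deproteinization → UPLC-HRMS. CYSS area / C13-CYSS standard, then % of 0.1% DMSO median.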

[3] = STM_H9_OrnCyssISnorm_ratio: Stemina devTOX quickPredict H9 human embryonic stem cell (hESC)-based Assay for Ornithine (ORN):Cystine (CYSS) Ratio (AID 2283714)
How it was run: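 Steps: H9 hESCs in pluripotent state dosed 72h, medium plus compound renewed every 24h; conditioned medium from the final 24h deproteinized in 40% acetonitrile; ORN and CYSS quantified by UPLC-HRMS with C13 spike-ins; ratio relative to vehicle.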

[4] = CEETOX_H295R_MTT_cell_viability: Viability Assessment in the CeeTox HT-H295R MTT Assay (AID 2283718; active = hit-call score of the fitted dose curve at least 0.9, where 1 is the maximum; inactive = score below 0.9;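 for AC50: curve fitted both ways so AC50 may mark viability loss or gain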)
How it was run: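 MTT reduction (0.5 mg/ml, 4 h at 37 C; absorbance at 570 and 650 nm) gave viability as background-corrected percent change versus controls. H295R cells had 48 h forskolin (10 uM) prestimulation, then 48 h chemical exposure at 0.1% DMSO.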

[5] = read-out: sulfotransferase (SULT2A), SULT2A1 (gene 6822); test: CLD_SULT2A_48hr: CellzDirect (CLD) Gene Expression Assay for sulfotransferase (SULT2A) at 48 hours (AID 2283710);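 note: hits raise SULT2A1 transcript above the 0.2% DMSO vehicle baseline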
How it was run: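 Primary human hepatocytes (two donor preparations) dosed daily for two days with chemicals at multiple concentrations, vehicle 0.2% DMSO; SULT2A1 mRNA induction at 48 h by quantitative nuclease protection assay, chemiluminescent read-out, fitted for gain of signal versus DMSO.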

[6] = tested on: chicken Androgen Receptor (AR), gene 422165; test: ATG_chAR_XSP1: Attagene TRANS-FACTORIAL Multi-Species (XSP1) HepG2 Assay for chicken Androgen Receptor (AR) (AID 2283768)
How it was run: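 HepG2 cells transiently transfected with multiplexed GAL4-UAS reporter units expressing chimeric chicken AR-Gal4; 3 nM 6-alpha-fluorotestosterone for partial AR stimulation; 24 h after dosing, reporter mRNA by RT-PCR and capillary electrophoresis, gain-of-signal versus DMSO.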

[7] = target: zebrafish Estrogen Receptor (ESR1), esr1 (gene 259252) (UniProt P57717); test: ATG_zfER1_XSP1: Attagene TRANS-FACTORIAL Multi-Species (XSP1) HepG2 Assay for zebrafish Estrogen Receptor (ESR1) (AID 2283772)
Chain of zebrafish Estrogen Receptor (ESR1), esr1 (gene 259252) (P57717 whole entry, looked up, the tested form may be a part): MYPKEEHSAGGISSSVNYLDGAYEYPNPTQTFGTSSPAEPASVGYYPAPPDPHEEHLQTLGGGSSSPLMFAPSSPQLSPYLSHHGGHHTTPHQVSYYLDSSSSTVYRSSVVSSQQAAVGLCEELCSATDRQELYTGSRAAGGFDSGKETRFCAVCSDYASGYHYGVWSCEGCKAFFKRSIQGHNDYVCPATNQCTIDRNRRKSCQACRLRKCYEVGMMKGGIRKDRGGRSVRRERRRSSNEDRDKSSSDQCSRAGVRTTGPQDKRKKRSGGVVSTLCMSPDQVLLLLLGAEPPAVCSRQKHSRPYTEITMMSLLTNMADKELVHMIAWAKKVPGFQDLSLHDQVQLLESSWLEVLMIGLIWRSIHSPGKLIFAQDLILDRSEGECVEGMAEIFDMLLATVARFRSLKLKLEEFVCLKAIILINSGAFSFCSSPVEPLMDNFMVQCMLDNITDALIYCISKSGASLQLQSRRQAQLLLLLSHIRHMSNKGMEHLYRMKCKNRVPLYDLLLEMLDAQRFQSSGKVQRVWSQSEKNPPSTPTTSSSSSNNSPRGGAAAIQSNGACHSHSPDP
How it was run: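 Readout: fluorescent reporter mRNA, RT-PCR plus FAM labelling, HpaI digest, capillary electrophoresis; gain-of-signal fit vs DMSO. HepG2, transient multi-reporter TRANS (NR-GAL4 chimera), 24 h chemical exposure, 3 nM 6-alpha-fluorotestosterone co-added.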

[8] = tested on: zebrafish Estrogen Receptor (ESR2B), gene 317733; test: ATG_zfER2b_XSP1: Attagene TRANS-FACTORIAL Multi-Species (XSP1) HepG2 Assay for zebrafish Estrogen Receptor (ESR2B) (AID 2283773)
How it was run: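 Gain-of-signal endpoint relative to DMSO: reporter transcript levels quantified by RT-PCR and capillary electrophoresis after 24 h compound exposure of HepG2 cells expressing a zebrafish ER2b-Gal4 chimera.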

[9] = target: Luciferin 4-monooxygenase (Photinus pyralis) (UniProt P08659); test: CCTE_Simmons_QuantiLum_inhib_2: CCTE's Firefly Luciferase Inhibition Assay, Simmons Lab (AID 2283767);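 for AC50: potency for inhibitors that lower luciferase luminescence relative to DMSO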
Chain of Luciferin 4-monooxygenase (Photinus pyralis) (P08659 whole entry, looked up): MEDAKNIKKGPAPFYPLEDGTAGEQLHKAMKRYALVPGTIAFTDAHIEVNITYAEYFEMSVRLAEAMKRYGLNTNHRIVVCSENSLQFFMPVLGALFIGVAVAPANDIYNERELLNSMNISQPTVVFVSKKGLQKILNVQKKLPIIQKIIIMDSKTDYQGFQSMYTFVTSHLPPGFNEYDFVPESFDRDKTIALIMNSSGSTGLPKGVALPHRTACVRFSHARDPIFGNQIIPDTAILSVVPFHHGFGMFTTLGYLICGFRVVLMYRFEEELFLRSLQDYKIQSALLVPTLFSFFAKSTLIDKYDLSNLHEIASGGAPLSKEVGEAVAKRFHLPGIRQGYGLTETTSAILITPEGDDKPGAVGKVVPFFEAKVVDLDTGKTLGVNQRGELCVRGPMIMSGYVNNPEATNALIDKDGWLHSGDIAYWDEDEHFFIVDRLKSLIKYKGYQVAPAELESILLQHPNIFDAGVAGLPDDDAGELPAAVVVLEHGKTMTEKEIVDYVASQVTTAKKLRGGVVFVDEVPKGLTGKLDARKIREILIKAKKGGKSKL
How it was run: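 Luminescence loss relative to DMSO vehicle defines inhibition; detection reagent containing 150 uM D-luciferin and 147 uM dATP (final, pH 7.8) is injected immediately before each read. Enzyme is preincubated with an 8-point titration (5 nM–87.5 uM final) for 30 min at 37C.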

[10] = tested on: Thyroperoxidase (TPO), gene 445522; test: CCTE_Simmons_GUA_TPO: CCTE's Guaiacol Assay for Thyroperoxidase (TPO) Inhibition, Simmons Lab (AID 2283750)
How it was run: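 Porcine thyroid microsomes (25 ug) in 200mM potassium phosphate, preincubated 30 s at 37C with compound (8 concentrations, 5 nM–87.5 uM) and 35mM guaiacol; 1mM H2O2 starts reaction. Absorbance change at 450nm over first 80 s; loss of signal versus DMSO, three replicates.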

[11] = Tanguay_ZF_120hpf_ActivityScore_legacy: (Legacy) Oregon State University Tanguay Lab 120 Hour Post-fertilization zebrafish Assay Score for Activity (AID 2283742)
How it was run: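 Embryos are staged, enzymatically dechorionated at 4 hpf, placed individually at 6 hpf, then held in test chemical (0.64% DMSO) at 28C until 120 hpf. Mortality and malformations are scored by brightfield, with non-mortality endpoints skipped for dead embryos.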

[12] = read-out: HMG-CoA synthase (HMGCS2), HMGCS2 (gene 3158); test: CLD_HMGCS2_48hr: CellzDirect (CLD) Gene Expression Assay for HMG-CoA synthase (HMGCS2) at 48 hours (AID 2283711)
How it was run: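 Primary human hepatocytes from two donors dosed daily for two days, 0.2% DMSO vehicle. HMGCS2 mRNA measured 48 h after dosing by quantitative nuclease protection assay with chemiluminescent read-out; induction fitted relative to DMSO, cytotoxicity flagged by microscopy.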

CC(C)OC(=O)Nc1cccc(Cl)c1
outcome [1]: inactive
AC50 [2]: 11.1 µM (active)
AC50 [3]: 11.7 µM (active)
outcome [4]: inactive

O=[N+]([O-])/N=C1\NCCN1Cc1ccc(Cl)nc1
outcome [5]: inactive
outcome [4]: inactive

CCCN(CCC)c1c([N+](=O)[O-])cc(C(F)(F)F)cc1[N+](=O)[O-]
outcome [5]: inactive
outcome [4]: inactive
AC50 [6]: 47.9 µM (active)
outcome [7]: inactive
AC50 [8]: 44.3 µM (active)

C[C@H]1[C@H](c2ccc(Cl)cc2)SC(=O)N1C(=O)NC1CCCCC1
outcome [5]: inactive
AC50 [4]: 0.000405 µM (active)

CNC(=O)Oc1ccccc1OC(C)C
outcome [5]: inactive
outcome [4]: inactive

COc1nn(CSP(=S)(OC)OC)c(=O)s1
outcome [5]: inactive
outcome [4]: inactive
outcome [9]: inactive

CCS(=O)(=O)c1cccnc1S(=O)(=O)NC(=O)Nc1nc(OC)cc(OC)n1
outcome [5]: inactive
outcome [4]: inactive

N#CN
outcome [9]: inactive

O=[N+]([O-])c1c(Cl)c(Cl)c(Cl)c(Cl)c1Cl
outcome [5]: inactive
outcome [4]: inactive

COP(=O)(OC)OC=C(Cl)Cl
outcome [5]: inactive
outcome [9]: inactive

COP(=S)(OC)Oc1ccc([N+](=O)[O-])cc1
outcome [5]: inactive
outcome [4]: inactive
outcome [10]: inactive
outcome [9]: inactive

CN1CSC(=S)N(C)C1
outcome [5]: inactive
AC50 [9]: 40.5 µM (active)

O=C1c2ccccc2C(=O)N1SC(Cl)(Cl)Cl
outcome [4]: inactive
outcome [11]: inactive
outcome [9]: inactive

CC(C)N(C(=O)COc1nnc(C(F)(F)F)s1)c1ccc(F)cc1
outcome [5]: inactive
outcome [4]: inactive

N#Cc1c(Cl)c(Cl)c(Cl)c(C#N)c1Cl
outcome [5]: inactive
outcome [4]: inactive

CCOCN(C(=O)CCl)c1c(C)cccc1CC
outcome [1]: inactive
outcome [2]: inactive
AC50 [8]: 29.5 µM (active)

ClC1C(Cl)C(Cl)C(Cl)C(Cl)C1Cl (configuration not stated)
outcome [4]: inactive

CCN(CC)C(=O)SCc1ccc(Cl)cc1
outcome [5]: inactive
outcome [4]: inactive

CNC(=O)Oc1cccc(N=CN(C)C)c1
outcome [4]: inactive
outcome [9]: inactive

CNC(=O)CSP(=S)(OC)OC
outcome [12]: inactive
outcome [4]: inactive
outcome [10]: inactive
AC50 [9]: 34.2 µM (active)

CCc1ccc(C(=O)NN(C(=O)c2cc(C)cc(C)c2)C(C)(C)C)cc1
outcome [5]: inactive
outcome [4]: inactive
